Potency and affinity values are given separately. Results filed as inconclusive are left out.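 The calls were made as follows: active = compounds lowering the FRET ratio whose fitted half-maximal concentration is at most twice their top tested dose; inconclusive = flat partial drop between 30 and 70 percent, or bad fit; inactive = the rest.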
Biological target: Voltage-dependent L-type calcium channel subunit alpha-1D (Homo sapiens) (UniProt Q01668)
Assay: disruptors of CaV1.3 IQ/ICDI domain association – cell-based, HEK293, YFP-IQ/CFP-ICDI FRET, cherry-picks, dose response (AID 1053205);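 also: 0% = median of neutral control wells and -100% = median of positive control wells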
Settings: HEK293 YFP-IQ/CFP-ICDI FRET ratio, 10 min; series mostly up to 35 µM; FRET change, negative = inhibition: at the top concentration

Chain of Voltage-dependent L-type calcium channel subunit alpha-1D (Homo sapiens) (Q01668 whole entry, looked up, the tested form may be a part): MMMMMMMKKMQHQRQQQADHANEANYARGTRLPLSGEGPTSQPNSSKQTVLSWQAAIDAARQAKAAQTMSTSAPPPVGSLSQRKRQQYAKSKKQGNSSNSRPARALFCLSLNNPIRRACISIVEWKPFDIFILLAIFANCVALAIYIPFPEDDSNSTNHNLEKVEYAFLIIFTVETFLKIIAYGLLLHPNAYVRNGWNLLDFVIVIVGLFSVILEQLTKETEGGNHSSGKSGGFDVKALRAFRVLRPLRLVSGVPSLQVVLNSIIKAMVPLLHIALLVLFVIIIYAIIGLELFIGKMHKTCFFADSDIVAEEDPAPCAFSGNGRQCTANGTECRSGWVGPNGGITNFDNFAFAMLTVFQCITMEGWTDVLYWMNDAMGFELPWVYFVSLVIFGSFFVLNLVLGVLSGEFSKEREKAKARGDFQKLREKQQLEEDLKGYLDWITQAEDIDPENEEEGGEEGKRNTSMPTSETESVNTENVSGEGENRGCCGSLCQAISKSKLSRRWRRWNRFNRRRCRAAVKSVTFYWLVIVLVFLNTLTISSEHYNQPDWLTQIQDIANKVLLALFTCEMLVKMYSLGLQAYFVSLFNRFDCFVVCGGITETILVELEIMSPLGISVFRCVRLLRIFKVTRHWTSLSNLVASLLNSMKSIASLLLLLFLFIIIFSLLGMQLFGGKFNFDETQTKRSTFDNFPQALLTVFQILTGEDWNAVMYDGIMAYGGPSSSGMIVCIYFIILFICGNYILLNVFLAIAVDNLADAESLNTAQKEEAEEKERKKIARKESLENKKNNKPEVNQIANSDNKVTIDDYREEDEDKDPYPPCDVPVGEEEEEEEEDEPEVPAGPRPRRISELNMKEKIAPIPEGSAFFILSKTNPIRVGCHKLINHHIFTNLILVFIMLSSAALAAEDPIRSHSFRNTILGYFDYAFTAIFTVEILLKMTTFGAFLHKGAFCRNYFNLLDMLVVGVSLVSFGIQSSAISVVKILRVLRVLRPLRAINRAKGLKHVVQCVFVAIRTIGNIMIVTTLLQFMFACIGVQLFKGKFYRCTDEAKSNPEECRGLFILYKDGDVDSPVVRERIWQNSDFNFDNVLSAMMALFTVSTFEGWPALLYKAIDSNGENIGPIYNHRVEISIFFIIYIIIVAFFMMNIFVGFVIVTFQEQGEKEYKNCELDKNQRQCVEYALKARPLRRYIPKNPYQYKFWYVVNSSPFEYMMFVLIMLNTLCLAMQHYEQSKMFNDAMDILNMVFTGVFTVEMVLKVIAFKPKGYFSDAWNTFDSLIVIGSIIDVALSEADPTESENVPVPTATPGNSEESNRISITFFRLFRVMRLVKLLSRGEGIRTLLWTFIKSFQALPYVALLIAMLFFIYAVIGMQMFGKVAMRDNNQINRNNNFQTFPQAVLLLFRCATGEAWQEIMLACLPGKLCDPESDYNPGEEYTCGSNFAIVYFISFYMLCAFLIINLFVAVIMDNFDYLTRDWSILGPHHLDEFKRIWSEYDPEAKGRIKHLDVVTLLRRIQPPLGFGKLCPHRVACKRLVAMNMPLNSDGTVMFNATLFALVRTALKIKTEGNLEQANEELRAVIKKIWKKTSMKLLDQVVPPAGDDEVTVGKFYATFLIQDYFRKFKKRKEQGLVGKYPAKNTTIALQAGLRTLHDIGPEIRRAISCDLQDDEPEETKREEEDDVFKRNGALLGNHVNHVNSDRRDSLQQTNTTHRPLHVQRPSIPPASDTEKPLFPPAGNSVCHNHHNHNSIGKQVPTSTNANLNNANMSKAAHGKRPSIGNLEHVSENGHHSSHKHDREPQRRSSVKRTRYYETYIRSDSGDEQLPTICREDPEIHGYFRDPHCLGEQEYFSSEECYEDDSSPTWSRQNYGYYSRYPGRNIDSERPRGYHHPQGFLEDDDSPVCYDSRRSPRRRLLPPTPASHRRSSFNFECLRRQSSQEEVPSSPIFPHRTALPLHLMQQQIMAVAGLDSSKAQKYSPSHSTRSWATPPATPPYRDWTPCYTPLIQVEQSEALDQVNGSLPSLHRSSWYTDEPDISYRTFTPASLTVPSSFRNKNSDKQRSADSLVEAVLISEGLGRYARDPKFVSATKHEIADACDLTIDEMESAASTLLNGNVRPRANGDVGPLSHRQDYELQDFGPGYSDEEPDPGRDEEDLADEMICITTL

FRET change, negative = inhibition, inactive:
COc1cc(C(=O)OCC(C)=O)cc(NC(=O)c2ccco2)c1OC 32.1%, Cc1cccn2c(=O)c3cc(C(=O)NC(C)c4ccccc4)c(=N)n(CCCn4ccnc4)c3nc12 (stereo unspecified) 201% [at 16 µM], O=C(O)c1ccc(N2N=C(c3ccccc3)CC2c2ccccc2)cc1 (stereo unspecified) 177%, COc1cc(C2C3=C(CC(C)(C)CC3=O)N(C)C3=C2C(=O)CC(C)(C)C3)cc(Br)c1O -4.72%, Cc1ccc(-c2nc3ccsc3c(=O)[nH]2)cc1 22.7%, COc1ccc(-[n+]2c(C)cc(/C=C3\Sc4ccccc4N3C)cc2C)cc1 182%, CCOC(=O)c1cc2c(=O)n3ccccc3nc2n(C(C)C)c1=NC(=O)c1ccco1 208% [at 8 µM], COc1ccccc1/C=N/Nc1nc(C)cc(=O)[nH]1 1.46%, CCOc1ccc(NC(=O)CN(C)C(=O)CCCNC(=O)c2ccc(Cl)cc2)cc1OCC 6.84%, CSc1ccc(Cn2c(C)c(C(=O)NCc3cccc(Cl)c3)sc2=O)cc1 -8.54%, O=C(COC(=O)c1cc(S(=O)(=O)N2CCCCC2)ccc1N1CCOCC1)c1ccccc1Cl -0.931%, COc1ccc(CCNC(=O)c2cc(S(=O)(=O)N3CCCCC3)c[nH]2)cc1OC 118%, CC(C)(C)[C@H]1CCC(=O)N([C@H](CSc2ccccc2)Cc2ccccc2)CC1 -35.3%, O=C(O)C1=CC[C@@H](c2ccc(Cl)cc2)N(S(=O)(=O)c2ccc(Cl)cc2)[C@H]1c1ccc(F)cc1 4.82%, O=C(NS(=O)(=O)c1ccc(Cl)s1)c1ccccc1 74.7%, CN1CCc2c(sc(NC(=O)C3CCCCC3)c2C(N)=O)C1 154%, CC1(C)CC(=O)C2=C(C1)OC(N)=C(C#N)[C@@H]2c1ccccc1[N+](=O)[O-] 5.07% [at 16 µM], CCN(c1ccccc1)S(=O)(=O)c1ccc(OC)c(NC(=O)CN(C)C)c1 10.1%, O=c1oc2c(CN3CCN(CCO)CC3)c(O)ccc2cc1-c1ccccn1 470%, N#Cc1ccc(OCC(=O)OCC(=O)N2CCc3ccccc32)cc1 -4.01%, N=c1oc2cc(O)ccc2cc1C(=O)Nc1ccc(Br)cc1 244%, CCN(CC)c1ccc2cc(S(=O)(=O)c3ccc(Cl)cc3)c(=O)oc2c1 423% [at 16 µM], COc1ccccc1C1C2=C(CC(C)(C)CC2=O)N(CC(=O)O)C2=C1C(=O)CC(C)(C)C2 413%, Cc1oc(/N=C/c2ccc(O)cc2O)c(C#N)c1C -2.04%, O=C(NCc1nnnn1-c1ccc(Cl)cc1)C1CC(=O)N(c2ccc(F)cc2)C1 (stereo unspecified) -0.771%, CC(=O)c1sc(N/N=C\c2ccc(N(C)C)cc2)nc1C 204%, Cc1cccn2c(=O)c3cc(C(=O)NCc4ccc(F)cc4)c(=N)n(CCCN4CCOCC4)c3nc12 90.3%, COCCCOc1cc(NCc2ccccc2)c2ncn(C(C)C)c2c1 9.32%, O=C(O)c1cccc(Nc2nc(-c3cc4ccccc4oc3=O)cs2)c1 192%, Cc1nc2ccccc2c2oc(C(=O)NCCCN3CCC(C)CC3)cc12 5.53%, Cc1noc(C)c1-c1ccc(C(=O)NCCc2ccccc2)c2occc12 16.9%, CCCOc1ccccc1/C=C1\SC(N)=NC1=O 78.1%, COc1ccc(NC(=O)C2CCC(CNS(=O)(=O)c3cccs3)CC2)cc1 (stereo unspecified) 21.3%, CCOC(=O)c1cc2c(=O)n3cccc(C)c3nc2n(CC(C)C)c1=NC(=O)c1ccco1 159% [at 8 µM], Cc1ccc2nc3c(cc(C(=O)NCc4ccccc4)c(=N)n3CCCn3ccnc3)c(=O)n2c1 404%, CC(=O)Nc1cccc(-c2ccnc3c2CC(C(=O)NCc2cccc(Cl)c2)O3)c1 (stereo unspecified) 10.8%
